# CHX counter = affects cycloheximide protein synthesis inhibition readout, counter-screen; cell reporter, cycloheximide protein synthesis inhibition counterscreen; AID 2314; max response, %; 12% of 300,000 active; in the data active means max response mostly above about 13%, no sharp cut-off; inactive means mostly below about 14%; further: read at 38.3 µM for the half of the compounds with a filed dose; 0% is about no effect
# HCMV inh = human cytomegalovirus inhibition | activity change, negative = inhibition, % at 57.5 µM | 4.5% of 410,000 active | AID 1259415 | HFF cells, HCMV-luciferase reporter, 72 h; hits give low values; in the data active means activity change below about -60%; inconclusive means no clear call, values can overlap the other calls; inactive means above about -39%; further: on the % scale 0 is the no-effect control and ±100 the full control effect
#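 Compounds were evaluated in HFFs infected with an HCMV luciferase reporter virus (MOI 1 PFU/cell). Luciferase in lysates collected 72 h post infection served as the replication measure.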
# Pf growth 48h = inhibits P. falciparum growth in the first generation, 48 h | P. falciparum luciferase growth in erythrocytes, 48 h | Potency, µM (top dose mostly 28.7 µM), for the others: at the top dose activity change, negative = inhibition, most hits filed as inhibitors | 5.9% of 310,000 active; further: potency means the concentration at half of the fitted maximal effect; on the % scale 0 is the no-effect control and ±100 the full control effect
#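 A one-generation exposure of luciferase-tagged malaria parasites in RPMI 1640/Albumax erythrocyte culture, 37 C and 5% CO2. Inhibition is inferred from decreased luminescence after adding detection reagent.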
# Shiga toxin inh = Shiga toxin inhibition | AID 2315 | Vero cells, Shiga toxin protein synthesis inhibition reporter | 9.2% of 290,000 active | inhibition, % at 38.7 µM; in the data active means inhibition mostly above about 28%, no sharp cut-off; inactive means mostly below about 43%; further: 0% is about no effect
# Pf growth 96h = inhibits malaria parasite growth, 96 h; P. falciparum luciferase reporter growth, 96 h; Potency, µM (titrated, usually from 28.7 µM), inactives show top-dose activity change, negative = inhibition, actives largely listed as inhibitors; 6.9% of 320,000 active; AID 504834; further: potency means the concentration at half of the fitted maximal effect; on the % scale 0 is the no-effect control and ±100 the full control effect
#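 Erythrocytes infected with luciferase-expressing P. falciparum were dispensed at 2% hematocrit and 0.05% parasitemia (final), then incubated with compounds 96 hours at 37 C in 5% CO2. Luminescence after detection reagent addition reported growth.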
# * marks the source's active call; other numbers are inactive results; ? = inconclusive; · = no result shown; + = active, no number; [ ] = dose if it differs, or a comment. A selection: hits, their analogues and other compounds. The true share with any hit is near 20%. Unless noted, the call rests on the fitted dose curve; in most records, active means well fitted inhibition curve with a large enough effect; inconclusive means small, poorly fitted or top-dose-only effect, or another doubt; inactive means no such curve, though single readings can be large or run the other way.
SMILES,CHX counter,HCMV inh,Pf growth 48h,Shiga toxin inh,Pf growth 96h
O=C(Nc1cccc(-c2ccc(N3CCCCC3)nn2)c1)c1ccco1,·,56.9,-59.8%,·,-9.4%
CCC(Cc1ccccc1)NS(=O)(=O)c1csc(C(N)=O)c1 (centres undefined),10.1,26.4,17.3%,-14.4,59.7%
Cc1ccc(-c2nnn(CC(=O)N(c3ccccc3)C(C(=O)NCC3CCCO3)c3ccc(Cl)cc3)n2)cc1 (centres undefined),4.8,-5.0,?,13.2,8.28µM*
CS(=O)(=O)c1ccc([C@@H](O)[C@@H](CF)NC(=O)C(Cl)Cl)cc1,·,21.6,11.7µM*,·,3.29µM*
COc1cc(/C=N/NC(=O)c2cc(C)oc2C)ccc1OCc1ccccc1,0.4,-12.8,?,45.6,-45.9%
O=C(c1ccccc1)c1ncc[nH]1,18.7*,·,53.9%,36.0,91.7%
CC(=O)c1cccc(NS(=O)(=O)c2cc3c(cc2C)NC(=O)CO3)c1,12.4,21.7,17.5%,-10.9,14.7µM*
COC(=O)N/N=C\c1cccc(OC(=O)c2cccs2)c1,9.6,-14.4,24.3%,19.3,7.4%
C=CCn1c(SCC(=O)Nc2nnc(C)s2)nnc1C1CC1,16.4*,33.5,22.4%,-23.4,25.1%
O=C(O)c1ccc(-n2nc(C(F)(F)F)c3c2CCCC3)cc1,-1.4,-5.6,14.9%,2.2,?
CNC(=O)Cc1nc2ccccc2n1CC(=O)Nc1cc(C)cc(C)c1,-3.9,-26.3,5.1%,32.5,?
O=C(N/N=C/c1ccc([N+](=O)[O-])cc1)c1cccc(N2CCCC2=O)c1,12.0,12.6,-12.9%,-12.1,-16.2%
CCOc1cccc(C(=O)NC(=S)Nc2ccc3c(c2)OCCO3)c1,61.4*,28.7,81.0%,113.5*,13.0%
O=C(Cc1ccc(S(=O)(=O)N2CCOCC2)s1)N(Cc1ccccc1)c1ccccc1,·,-38.1,9.28µM*,·,2.33µM*
N/C(=N\OC(=O)CCCc1ccccc1)c1ccccc1,31.4*,1.8,24.7%,26.5,40.5%
Cc1cc(C)c2c(NC(=S)NC(=O)c3ccccc3)nn(C)c2n1,8.3,21.5,?,-16.1,-2.5%
O=C(c1ccc(NC(=S)NCc2ccc(Cl)cc2)cc1)N1CCCCC1,-3.7,-14.7,-2.8%[5.75 µM],40.1,217.3%
COc1ccccc1C(=O)NNC(=O)CCCN1C(=O)/C(=C/c2cccs2)SC1=S,-5.0,-68.4*,?,4.2,?
Nc1c(-c2ccccc2)cnc2cc(-c3ccccc3)nn12,23.9*,24.9,474.2%,35.7*,?
COC(=O)Nc1ccc(S(=O)(=O)Nc2ccc(O)cc2)cc1,-4.9,-66.7*,?,-4.1,45.4%
COc1ccc(NS(=O)(=O)c2ccc3nc(COc4ccc(C#N)cc4)[nH]c3c2)cc1,2.1,-12.6,-16.2%,-1.4,?
CC(C)COP(=O)(c1ccc(N(C)C)cc1)C(O)c1ccccc1 (centres undefined),-2.6,-3.3,-5.2%,-2.1,-17.1%
O=C(Nc1nnc(C2CCCO2)s1)c1cccs1 (centres undefined),17.3*,101.6,68.5%,19.5,·
CC1CCN(CCCCOc2ccccc2Br)CC1,-0.4,?,?,4.3,?
O=C(NCc1ccc(Cl)cc1)C1CC(O)CN1S(=O)(=O)c1ccc(Cl)cc1 (centres undefined),-2.9,-1.6,-1.5%,-2.6,2.1%
SMILES,CHX counter,HCMV inh,Pf growth 48h,Shiga toxin inh,Pf growth 96h
CC(C)(C)NC(=O)NCc1cccnc1,4.0,7.6,-1.5%,21.2,0.4%
COc1ccccc1CNC(=O)N/C=C/c1ccc(Cl)cc1,6.8,-19.8,-7.3%,-5.4,-7.5%
CC12CC3(C)CC(C)(C1)CC(C(=O)NCc1cccnc1)(C2)C3,-1.0,5.3,-17.1%,-22.4,11.7µM*
Cc1cc(C)c2c(NC(=O)CCl)nn(C)c2n1,25.9,-110.2*,3.7µM*,25.7,1.85µM*
CCc1ccc(NC(=O)C2CCC(CNC(=O)[C@@H]3Cc4ccccc4CN3)CC2)cc1 (some centres undefined),27.2*,0.0,?,-1.0,-12.4%
CC(=O)Oc1ccc(OC(C)=O)c2c1CC(C)=C(C)C2,-0.3,?,9.28µM*,41.2,13.1µM*
O=C(N/N=C/c1ccc(-c2ccccc2[N+](=O)[O-])o1)[C@H]1C[C@@H]1c1ccccc1,31.2*,?,0.0%,+,25.0%
O=S1(=O)CCOCCN1Cc1ccccc1,-1.1,-23.1,12.7%,13.4,43.5%
Cc1cc(O)c(CN2CCN(c3ccccc3)CC2)c2oc(=O)cc(C)c12,·,-1.4,·,·,·
Cc1nc(N2CCN(c3ccccn3)CC2)c2c(C)c(C(=O)Nc3c(C)cc(Br)cc3C)sc2n1,1.3,-21.4,1.85µM*,3.5,-23.2%
O=C1/C(=C/c2ccc([N+](=O)[O-])cc2)Oc2cc(O)ccc21,40.0*,-89.1*,55.4%,67.0*,41.3%
COc1ccc(/C=N/Nc2snc(SC)c2C#N)cc1OC,34.8*,82.4,4.15µM*,97.5*,90.0%
Cc1cccc(NC(=O)c2ccc3nc(CCc4ccccc4)oc3c2)c1C,·,43.3,·,·,·
CC(C)(C)c1ccc(-c2nc(N)nc(N)n2)cc1,33.2*,56.4,114.6%,25.8,123.6%
N/C(=N\OC(=O)CCCc1ccccc1)c1cccc([N+](=O)[O-])c1,6.7,86.2,10.2%,-5.5,-13.6%
CCOc1ccc(N2CC(C(=O)NC3=NCCS3)CC2=O)cc1 (centres undefined),-3.1,?,13.0%,-5.9,23.5%
O=C(c1ccc(COc2ccccc2Br)cc1)N1CCCCCC1,30.5*,7.4,?,59.7*,-1.1%
C=CCn1c(SCC(=O)NCc2ccccc2)nnc1C1CCCCC1,-1.6,·,-7.3%,-9.2,-13.5%
COc1cccc(-c2nn(-c3ccc(C)cc3)cc2C(=O)N2CCN(C3CCS(=O)(=O)C3)CC2)c1 (centres undefined),·,-3.8,?,·,-10.0%
CC(C)(C)NC(=O)CN(Cc1cccs1)C(=O)CCC(=O)Nc1nccs1,-4.1,?,21.5%,8.7,10.2%
CC(C)(C)c1ccc(OCC(=O)NCc2ccco2)c(Br)c1,29.5*,16.5,24.9%,57.7,1.7%
CC(C)c1ccc(NC(=O)C2CCN(C(=O)[C@@H]3Cc4ccccc4CN3)CC2)cc1,22.9*,-16.9,-6.7%,45.7*,-13.5%
